For 20 compounds, Potency results are on record in PubChem BioAssay (NCATS).

Assay [1] can be described thus: qHTS of pediatric cancer cell lines to identify multiple opportunities for drug repurposing: Primary screen for TC32 cells (AID 1347089). Further: nearly all actives have a fitted effect of over 60% in size. The method in brief:
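TC32 cells, 500-1,000/well in growth medium, compound-treated 48 h at 37 °C; viability from CellTiter-Glo luminescence. Primary screen: MIPE 11-point (0.78 nM–46 µM final), NPC 8-point (0.59 nM–46 µM final); confirmatory at 11-point dilutions.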

Assay [2] is described as follows: qHTS of pediatric cancer cell lines to identify multiple opportunities for drug repurposing: Primary screen for SK-N-MC cells (AID 1347093). The method in brief: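 Metabolically active cells were quantified by ATP-dependent luminescence (CellTiter-Glo, 15 min at room temperature) following 48 h treatment. Cells had been plated at 500-1,000 per well and settled for 5 h beforehand.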

The nature of assay [3]: qHTS of pediatric cancer cell lines to identify multiple opportunities for drug repurposing: Primary screen for NB-EBc1 cells (AID 1347095). The method in brief:
(§1)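 ATP-based luminescence (CellTiter-Glo) quantifies viability after a 48-hour exposure. Compounds are dosed across 8 or 11 final concentrations; DMSO and 2.3 µM bortezomib serve as controls.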

Assay [4] can be described thus: qHTS of pediatric cancer cell lines to identify multiple opportunities for drug repurposing: Primary screen for Saos-2 cells (AID 1347097). Further: nearly all actives have a fitted effect of over 40% in size. The method in brief: as §1
A short description of assay [5]: qHTS of pediatric cancer cell lines to identify multiple opportunities for drug repurposing: Primary screen for NB1643 cells (AID 1347099). Further: nearly all actives have a fitted effect of over 50% in size. The method in brief: as §1
Assay [6] in a line: qHTS of pediatric cancer cell lines to identify multiple opportunities for drug repurposing: Primary screen for U-2 OS cells (AID 1347096). Further: nearly all actives have a fitted effect of over 50% in size. The method in brief:
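Cells (500-1,000/well) in growth media were settled 5 h at 37 degrees C, then given compounds for 48 h. Viability was read as CellTiter-Glo luminescence. Primary runs used MIPE at 11 points (0.78 nM-46 µM) and NPC at 8 points (0.59 nM-46 µM); follow-ups used 11 points.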

Assay [7] is described as follows: qHTS of pediatric cancer cell lines to identify multiple opportunities for drug repurposing: Primary screen for SJ-GBM2 cells (AID 1347091). In short, it runs like this: (§2)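 Eight- or eleven-point concentration series, 48 h treatment at 37 degrees C in growth media; readout CellTiter-Glo luminescence. Potency and efficacy were taken from the concentration-response curves.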

Assay [8] is described as follows: qHTS of pediatric cancer cell lines to identify multiple opportunities for drug repurposing: Primary screen for BT-37 cells (AID 1347094). In short, it runs like this:
as §1

The nature of assay [9]: NS1 protein of Zika virus - qHTS assay to identify small molecule inhibitors in human HEK 293 cells (AID 1347053). Further: nearly all actives have a fitted effect of over 55% in size. The method in brief: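 Compound-treated (1 h pre-infection) HEK 293 cells infected with ZIKV MR766, MOI = 0.5; after 24 h at 37 C, NS1 read by TR-FRET; data normalized to uninfected and infected controls.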
The nature of assay [10]: qHTS of pediatric cancer cell lines to identify multiple opportunities for drug repurposing: Primary screen for SK-N-SH cells (AID 1347098). Further: nearly all actives have a fitted effect of over 65% in size. In short, it runs like this:
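Cells (500-1,000/well) rested 5 h, then received compounds for 48 h; metabolically active cells were measured by CellTiter-Glo luminescence. Final concentrations spanned up to 46 µM (MIPE, 11-point) or 0.59 nM-46 µM (NPC, 8-point) in primary screens, 11-point in follow-ups.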

A short description of assay [11]: qHTS of pediatric cancer cell lines to identify multiple opportunities for drug repurposing: Primary screen for A673 cells (AID 1347092). Further: nearly all actives have a fitted effect of over 45% in size. In short, it runs like this:
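A673 cells (500-1,000 cells/well) were treated 48 hours at 37 degrees C with compounds at 11-point (0.78 nM to 46 µM) or 8-point (0.59 nM to 46 µM) dilutions. Viability read by CellTiter-Glo luminescence; concentration-response curves fitted.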

The nature of assay [12]: qHTS of pediatric cancer cell lines to identify multiple opportunities for drug repurposing: Primary screen for DAOY cells (AID 1347090). Further: nearly all actives have a fitted effect of over 55% in size. In short, it runs like this:
as §2

Several values for one entry are separate records, joined by “and”; a condition that tells them apart may be missing. Equal entries are not always repeated. Results filed as inconclusive are left out. Activity calls are given as the source filed them. The call rests on the fitted dose curve; in most records, active means well fitted curve in the direction sought with a large enough effect; inconclusive means small, poorly fitted or top-dose-only effect, or another doubt; inactive means no such curve, though single readings can be large; an effect the other way counts as inactive or inconclusive.
Potency means the concentration at half of the fitted maximal effect.

Turning to `O=C1Nc2ccc(Cl)cc2C(C#CC2CC2)(C(F)(F)F)O1` (stereo not drawn), the Potency result in assay [1] and in [3] was “inactive” throughout. Further, the Potency in assay [2] is 13.2 µM (active); in assay [4], 20.9 µM (active); in assay [5], 23.5 µM (active).

Take `O=C(Nc1cccc(Br)c1)c1cccc(S(=O)(=O)N2CCCCCC2)c1`: the Potency result in assay [1] and in assay [6] was “inactive” each time. For the same compound, in assay [4], the Potency was 16.6 µM (active).

Take `C[N+](C)(C)CC(=O)O`: the Potency result in assay [1], in assay [7], in assay [8], in assay [3], in assay [6] and in assay [4] was “inactive” in each case. For the same compound, the Potency entry in [5] is “inactive”. Moreover, in assay [2], the Potency was 16.6 µM (active).

For the compound `O=C1NC(=O)C(=Cc2cccc(C(F)(F)F)c2)S1`, the Potency entry in assay [9], in assay [1], in [8], in [6], in assay [4] and in [10] was “inactive” in each case.

In the case of `CC=CC[C@@H](C)C(=O)[C@H]1C(=O)N[C@@H](C(C)C)C(=O)N(C)CC(=O)N(C)[C@@H](CC(C)C)C(=O)N[C@@H](C(C)C)C(=O)N(C)[C@@H](CC(C)C)C(=O)N[C@@H](C)C(=O)N[C@H](C)C(=O)N(C)[C@@H](CC(C)C)C(=O)N(C)[C@@H](CC(C)C)C(=O)N(C)[C@@H](C(C)C)C(=O)N1C`, the Potency result in [1], in assay [3] and in assay [6] was “inactive” each time. Besides, the Potency in assay [7] and in assay [4] was 18.7 µM (active) throughout.

For the compound `C=CCc1ccc(O)c(-c2ccc(O)c(CC=C)c2)c1`, the Potency result in assay [1], in [3], in [6] and in assay [5] was “inactive” throughout. For the same compound, the Potency was 23.5 µM (active) in assay [11], 23.5 µM (active) in assay [2] and 18.7 µM (active) in assay [4].

Take `Nc1ncnc2c1nc(Cl)n2[C@@H]1O[C@H](CO)[C@@H](O)[C@@H]1O`: the Potency result in [1], in assay [3] and in assay [4] was “inactive” throughout. In addition, the Potency in assay [7] was 11.8 µM (active); in assay [11], 23.5 µM (active); in assay [2], 26.4 µM (active); in [5], 16.6 µM (active).

For `CC(C)n1cnc2c(NCCCCCCNC(=O)OC(C)(C)C)nc(NCCO)nc21`, the Potency result in assay [9], in [1], in assay [3], in [4] and in [10] was “inactive” throughout. Moreover, the Potency in assay [11] was 18.7 µM (active).

On to `CC[C@H]1OC(=O)[C@H](C)C(=O)[C@H](C)[C@@H](O[C@H]2O[C@H](C)C[C@H](N(C)C)[C@@H]2O)[C@](C)(OC)C[C@@H](C)C(=O)[C@H](C)[C@H]2N(CCCCn3cnc(-c4cccnc4)c3)C(=O)O[C@]12C`, for which the Potency result in assay [1], in assay [12], in [7], in assay [3], in assay [6] and in [4] was “inactive” each time.

In the case of `CNC1CCC(N(Cc2cccc(-c3ccncc3)c2)C(=O)c2sc3c(F)ccc(F)c3c2Cl)CC1` (stereo not drawn), the Potency is 10.5 µM (active) in assay [9]; 1.18 µM (active) in [2]; 18.7 µM (active) in assay [4]; 19.2 µM (active) in assay [10]; 18.7 µM (active) in assay [5]. Besides, the Potency entry in assay [1] was “inactive”.

For `O=c1c(-c2ccc(O)cc2)coc2cc(OC3O[C@H](CO)[C@H](O)[C@H](O)[C@H]3O)cc(O)c12` (stereo partly drawn), the Potency entry in assay [9], in assay [7] and in assay [4] was “inactive” each time. Besides, the Potency in assay [12] is 3.72 µM (active); in [11] it was 2.96 µM (active); in assay [2], 2.96 µM (active); in assay [8] it was 21.7 µM (active); in [3] it was 18.7 µM (active); in assay [10], 9.61 µM (active).

In the case of `CC(C)OC(=O)CCCC=CC[C@@H]1[C@H](C=C[C@@H](O)COc2cccc(C(F)(F)F)c2)[C@H](O)C[C@@H]1O`, the Potency result in assay [1], in [11] and in [6] was “inactive” throughout. For the same compound, the Potency was 23.5 µM (active) in [3], 14.8 µM (active) in [4] and 23.5 µM (active) in assay [5].

On to `COc1cc2ncnc(Nc3ccc(F)c(Cl)c3)c2cc1OCCCN1CCOCC1`, for which the Potency in assay [1] is 38 µM (active); in assay [12], 4.29 µM (active); in [7], 1.71 µM (active) and 8.41 µM (active); in [2] it was 1.91 µM (active) and 26.6 µM (active); in assay [8], 15.7 µM (active) and 19.5 µM (active); in [6] it was 42.9 µM (active). Besides, the Potency in assay [4] was 13.6 µM (active); in assay [10], 17.5 µM (active) and 27.3 µM (active); in [5], 34 µM (active).

Turning to `C=C1C(=O)[C@@]23C(CC[C@@H]1[C@H]2O)[C@@]12CO[C@]3(O)[C@@H](O)[C@@H]1C(C)(C)CC[C@@H]2O` (stereo partly drawn), the Potency in [9] was 9.35 µM (active); in [1], 16.5 µM (active); in assay [7], 8.33 µM (active); in assay [2], 1.66 µM (active); in assay [8], 27.3 µM (active); in assay [3] it was 2.09 µM (active). For the same compound, the Potency in assay [6] is 14.8 µM (active); in assay [4], 4.69 µM (active); in assay [10], 15.2 µM (active); in [5], 1.48 µM (active).

With `CCCCCNC(=O)N1CCC(CN(Cc2ccc(Cl)cc2)Cc2ccc([N+](=O)[O-])s2)C1` (stereo not drawn), the Potency entry in assay [1], in [7] and in [10] was “inactive” in each case. The Potency in assay [11] is 23.5 µM (active); in assay [2], 9.35 µM (active); in [3], 26.4 µM (active); in [5] it was 23.5 µM (active).

On to `O=C(Nc1ccccc1Br)N[C@@H]1CCN(c2ccc(C(F)(F)F)cn2)C1`, for which the Potency result in [1] and in assay [6] was “inactive” each time. In assay [4], the Potency was 18.7 µM (active).

On to `CO[C@H]1C[C@@H]2CC[C@@H](C)[C@@](O)(O2)C(=O)C(=O)N2CCCC[C@@H]2C(=O)O[C@H]([C@H](C)C[C@@H]2CC[C@H](OP(C)(C)=O)[C@H](OC)C2)CC(=O)[C@H](C)C=C(C)[C@@H](O)[C@@H](OC)C(=O)[C@H](C)C[C@H](C)C=CC=CC=C1C`, for which the Potency result in [9], in assay [12], in assay [11], in assay [6], in assay [10] and in [5] was “inactive” each time.

For `c1ccc2c(-c3cnn4cc(-c5ccc(N6CCNCC6)cc5)cnc34)ccnc2c1`, the Potency in assay [9] is 4.18 µM (active). Also, the Potency entry in assay [1] and in [6] was “inactive” in each case.

As for `CS(=O)(=O)N(Cc1ccco1)CC(O)Cn1c2ccccc2c2ccccc21` (stereo not drawn), the Potency entry in [12], in assay [8], in assay [3], in assay [6] and in assay [10] was “inactive” throughout.

In the case of `COc1ccc(C2CC(c3ccccc3)=NN2c2ccc(S(N)(=O)=O)cc2)cc1` (stereo not drawn), the Potency entry in [1], in [12] and in [10] was “inactive” in each case. The Potency in [2] was 18.7 µM (active); in assay [8], 12.2 µM (active); in assay [4], 16.6 µM (active).
